In PubChem BioAssay (Tox21):
Values without a mark were called inactive. Inconclusive results are not listed. Entries that show only a call come without a potency. Activity calls are given as the source filed them. Unless noted, calls follow the shape of the full dose curve.

Target: Gonadotropin-releasing hormone receptor (Homo sapiens) (UniProt P30968)
Test: Human gonadotropin-releasing hormone receptor (GnRHR) small molecule agonists, calcium flux assay in GnRHR-HEK293 cells (AID 1920063); also: nearly all actives have a fitted effect of over 35% in size
Conditions: calcium flux fluorescence, agonist mode; series mostly up to 57.6 µM; activity change: at the top concentration
In short: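 We seeded human GnRHR-expressing HEK293 cells for 18 hours, loaded them with calcium dye for an hour at 37 C, added test compounds, and recorded fluorescence intensity kinetically for three minutes.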

Sequence of Gonadotropin-releasing hormone receptor (Homo sapiens) (P30968 whole entry, looked up): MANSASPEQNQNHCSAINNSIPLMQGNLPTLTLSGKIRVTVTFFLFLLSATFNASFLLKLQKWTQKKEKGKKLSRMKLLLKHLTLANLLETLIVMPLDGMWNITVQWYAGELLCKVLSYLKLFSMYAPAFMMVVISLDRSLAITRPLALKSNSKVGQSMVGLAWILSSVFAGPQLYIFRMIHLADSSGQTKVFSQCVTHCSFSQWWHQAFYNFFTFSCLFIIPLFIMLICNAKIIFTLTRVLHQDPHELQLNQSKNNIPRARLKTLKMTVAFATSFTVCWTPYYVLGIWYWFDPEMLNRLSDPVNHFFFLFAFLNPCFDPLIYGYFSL

Structure (SMILES)	activity change	Potency
CCOP(=O)(O)OCC (tested in a mixture with another compound)	-0.708%	
O=[N+]([O-])c1ccc(Cl)c(Cl)c1		inactive
CC(C)(O)C(=O)Nc1ccc([N+](=O)[O-])c(C(F)(F)F)c1		inactive
CCCCNC(=O)n1c(NC(=O)OC)nc2ccccc21		inactive
CCC(Cl)[N+](=O)[O-] (stereo not drawn)	-2.31%	
CCCCCCCCCCCC(=O)O		inactive

Target: KiSS-1 receptor (Homo sapiens) (UniProt Q969F8)
Sequence (Q969F8 whole entry, looked up): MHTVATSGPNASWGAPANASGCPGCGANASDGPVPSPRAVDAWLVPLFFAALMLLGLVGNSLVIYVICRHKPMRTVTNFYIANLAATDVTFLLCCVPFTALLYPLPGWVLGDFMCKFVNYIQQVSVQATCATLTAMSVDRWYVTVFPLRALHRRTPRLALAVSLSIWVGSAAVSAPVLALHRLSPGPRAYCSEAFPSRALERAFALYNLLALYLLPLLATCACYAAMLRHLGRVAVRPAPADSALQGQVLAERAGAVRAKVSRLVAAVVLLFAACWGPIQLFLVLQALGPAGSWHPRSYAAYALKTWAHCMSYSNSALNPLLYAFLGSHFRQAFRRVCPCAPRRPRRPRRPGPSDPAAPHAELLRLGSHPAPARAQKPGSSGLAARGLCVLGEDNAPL
Test: Human kisspeptin (KISS1R) small molecule agonists, calcium flux assay in KISS1R-HEK293 cells (AID 1920064; active = well fitted activation curve with a large enough effect in the repeat runs)
Conditions: KISS1R-HEK293, calcium flux fluorescence, agonist; series mostly up to 76.8 µM; activation: at the top concentration
In short: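 Kinetic calcium assay, 1 s sampling over 3 min at Ex/Em 480/540, in HEK293 cells engineered with human KISS1R; compounds delivered in DMSO after 1 h dye loading.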

Structure (SMILES)	activation
CCOP(=O)(OCC)OP(=O)(OCC)OCC	-0.22%
ClCC(Br)CBr (stereo not drawn)	-3.49%
CON(C)C(=O)Nc1ccc(Cl)cc1	-1.21%
CCCCCBr	3%
OC(Cc1ccccc1Cl)(Cn1cncn1)C1(Cl)CC1 (stereo not drawn)	-0.159%

Tested on: not listed separately
Test: G protein-coupled receptor (GPCR) small molecule agonists, calcium flux assay: HEK293 wild type cell line counter screen (AID 1920065)
Conditions: HEK293 WT calcium flux, fluorescence, agonist mode; series mostly up to 57.6 µM; activation: at the top concentration
In short: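 Calcium-sensitive dye, loaded 1 h at 37 C into cells cultured 18 h, reports compound-evoked calcium release as fluorescence (Ex/Em 480/540), measured over 3 min. Agonist mode; 15-point titrations, triplicate.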

Structure (SMILES)	activation	Potency
C=CC=O	0.614%	
c1nc[nH]n1		inactive
c1ccc(Nc2ccc3ccccc3c2)cc1		inactive
CCOP(=O)(OCC)OP(=O)(OCC)OCC	-0.0202%	
Nc1cccnc1		inactive
Clc1ccccc1Cl		inactive
CCN(CC)C(=S)S		inactive
Nc1ccc(-c2ccc(N)c(N)c2)cc1N		inactive
CC(C)OS(C)(=O)=O	-0.458%	
CCCCOC(=O)c1ccccc1C(=O)O	0.896%	
CC(=O)[O][Hg][c]1ccccc1		inactive
CCCCCCCCCl		inactive
O=S(=O)(O)OOS(=O)(=O)O		inactive
ClCC(Br)CBr (stereo not drawn)	0.192%	
CC(C)C#N		inactive
CCOC(=O)CC(SP(=O)(OC)OC)C(=O)OCC (stereo not drawn)		inactive
CCCCCON=O	-0.333%	

Structure (SMILES)	activation	Potency
FC(F)(F)c1ccc(Cl)cc1		inactive
CON(C)C(=O)Nc1ccc(Cl)cc1	0.136%	
COP(=S)(OC)Oc1ccc([N+](=O)[O-])cc1		inactive
CCCCCCCCC(=O)NCc1ccc(O)c(OC)c1		inactive
Cc1ccc(N)cc1		inactive
CCCCCCCCCCCCCCCC[N+](C)(C)C		inactive
CCc1cnc(C2=NC(C)(C(C)C)C(=O)N2)c(C(=O)O)c1 (stereo not drawn)		inactive
CCCCCBr	-0.53%	
COP(=S)(OC)Oc1ccc(Sc2ccc(OP(=S)(OC)OC)cc2)cc1		inactive
CC(=O)CCC(C)=O	0.104%	
CCOP(=O)(O)OCC (tested in a mixture with another compound)		inactive
O=[N+]([O-])c1ccc(Cl)c(Cl)c1		inactive
CC(C)(O)C(=O)Nc1ccc([N+](=O)[O-])c(C(F)(F)F)c1		inactive
CCCCNC(=O)n1c(NC(=O)OC)nc2ccccc21		inactive
CCC(Cl)[N+](=O)[O-] (stereo not drawn)	-0.319%	
CCCCCCCCCCCC(=O)O		inactive
OC(Cc1ccccc1Cl)(Cn1cncn1)C1(Cl)CC1 (stereo not drawn)	0.71%	

Tested on: not listed separately
Test: p53 small molecule agonists, cell-based qHTS assay with human liver microsomes (AID 1963577);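 also: p53 response element beta-lactamase reporter cells with liver microsomes plus NADPH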
Conditions: HCT-116 p53RE-bla with human liver microsomes, ratio, 16 h; series mostly up to 66 µM; activation: at the top concentration
In short: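 Steps: plate p53RE-bla cells, incubate 5 h at 37 C; add compound in DMSO; add microsomes (0.5 mg/mL final) and NADPH (0.5 mg/mL final); incubate 16 h at 37 C; add LiveBLAzer, 2 h RT; read fluorescence.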

Structure (SMILES)	activation	Potency
CCC(C)(C#N)N=NC(C)(C#N)CC (stereo not drawn)	0.0019%	
c1ccc(Nc2ccc3ccccc3c2)cc1		inactive
CCOP(=O)(OCC)OP(=O)(OCC)OCC	8.12%	
Nc1cccnc1		inactive
CC(C)Nc1nc(Cl)nc(NC(C)C)n1		inactive
CC(C)OS(C)(=O)=O	2.91%	
CC(=O)[O][Hg][c]1ccccc1		inactive
C#CCOS(=O)OC1CCCCC1Oc1ccc(C(C)(C)C)cc1 (stereo not drawn)		inactive
ClCC(Br)CBr (stereo not drawn)	0.77%	
CCCCCON=O	-16.1%	
CON(C)C(=O)Nc1ccc(Cl)cc1	-0.229%	
COc1c(C(C)(C)C)cc([N+](=O)[O-])c(C)c1[N+](=O)[O-]	0.817%	
Cc1ccc(N)cc1		inactive
